Sampled rows, rich in hits. Any-hit rate of the full collection: about 3.5%.
TEAD-YAP inh – TEAD-YAP interaction inhibition; HEK-TIYL cells, TEAD-Gal4/YAP UAS-luciferase luminescence; inhibition, % at 9.12 µM; 640,000 compounds, 1.4% hits; AID 1259422; in the data active = inhibition above about 32%;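 note: 0% = median of test compound wells and 100% = reference inhibitor wells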
FBW7 activator – activators of human E3 ligase FBW7; AlphaScreen FBW7–phospho-cyclin E peptide binding, activator screen; 650,000 compounds, 0.13% hits; normalized activity (activation), % at 26.1 µM; Q969H0; in the data active = normalized activity above about 1.9%;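 note: purified mutant Fbw7 with reduced substrate affinity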
GPR151 ag – activates the human receptor GPR151; Q8TDV0; activation, % at 11.2 µM; PathHunter beta-arrestin GPR151 cells, luminescence; 650,000 compounds, 1% hits; in the data active = activation above about 4.9%;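 note: 0% = median of compound wells and 100% = cells with positive control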
MITF inh – inhibitors of human MITF; AlphaScreen MITF homodimerization, bead proximity signal; inhibition, % at 2.6 µM; 650,000 compounds, 0.91% hits; AID 1259374; in the data active = inhibition above about 50%;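 note: 0% = vehicle wells with protein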
Target sequence (O75030 whole entry, looked up): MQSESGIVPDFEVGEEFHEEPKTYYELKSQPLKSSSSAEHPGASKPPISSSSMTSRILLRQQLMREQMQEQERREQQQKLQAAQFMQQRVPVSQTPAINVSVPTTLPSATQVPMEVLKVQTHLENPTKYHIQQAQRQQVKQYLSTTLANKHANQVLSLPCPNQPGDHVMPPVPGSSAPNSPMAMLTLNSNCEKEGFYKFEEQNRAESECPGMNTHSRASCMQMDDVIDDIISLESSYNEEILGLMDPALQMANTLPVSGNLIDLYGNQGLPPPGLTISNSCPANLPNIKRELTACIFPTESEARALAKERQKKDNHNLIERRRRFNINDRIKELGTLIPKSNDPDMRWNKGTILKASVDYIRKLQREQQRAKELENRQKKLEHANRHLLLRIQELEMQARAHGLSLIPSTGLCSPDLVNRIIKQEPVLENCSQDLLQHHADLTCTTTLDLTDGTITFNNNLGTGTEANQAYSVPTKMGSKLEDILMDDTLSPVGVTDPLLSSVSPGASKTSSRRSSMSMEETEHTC
An asterisk follows results filed as active.

SMILES	TEAD-YAP inh	FBW7 activator	GPR151 ag	MITF inh
O=C(Nc1ccc(-c2ccc(N3CCCCC3)nn2)cc1)c1cccs1	-17	7.4*	0	6
Cc1nc2ncnn2c(NCCc2ccccc2)c1C	42*	1	-1	17
COc1ccc(/C=C2/C(=O)NC(=O)N(c3ccccc3OC)C2=O)cc1	-11	0	3	-1
OCCNc1nc(N2CCC(N3CCOCC3)CC2)nc2c1ncn2Cc1ccc(C(F)(F)F)cc1	2	0	2	0
CCCCOc1ccc(C(=O)NO)cc1OC	40*	0	-1	-7
Oc1c(C(Nc2ccccn2)c2ccco2)ccc2cccnc12 (configuration not stated)	63*	0	1	28
CCCNc1nc(-c2cccs2)nc2nc[nH]c12	12	0	-2	0
Cc1cccc(C(=O)/C(C#N)=N/Nc2c(C)n(C)n(-c3ccccc3)c2=O)c1	42*	-2	0	38
O=[N+]([O-])c1ccc(NC(c2ccccn2)c2ccc3cccnc3c2O)cc1 (configuration not stated)	87*	-1	1	18
Cc1ccc(NC(=S)N(Cc2ccccc2)Cc2cccs2)cc1	-10	0	2	13
Fc1ccccc1N1CCN(C2CCN(Cc3ccccc3)CC2)CC1	1	0	-1	49
OC[C@@H]1CCCN1c1ccnc2c(-c3ccc(F)cc3)cnn12	74*	0	-2	2
COCCn1c(C)cc(C(=O)CN2C(=O)NC(C)(c3ccc(C(C)(C)C)cc3)C2=O)c1C (configuration not stated)	36*	0	1	2
O=C(Nc1ccc(S(=O)(=O)N2CCCCC2c2cccnc2)cc1)c1ccc([N+](=O)[O-])cc1 (configuration not stated)	36*	0	0	10
CC(C)(C)C1CCc2c(sc3nc(Cc4ccccc4)[nH]c(=O)c23)C1 (configuration not stated)	-1	0	0	4
Cc1ccc(OCC(=O)Nc2nn3c(-c4ccccc4)nnc3s2)cc1C	2	0	0	-2
Cc1ccc2oc(-c3ccc(NC(=O)C(F)(F)F)cc3)nc2c1	71*	0	-5	2
CC(C)N(C)Cc1nnnn1CC(=O)NCC(c1ccccc1)c1ccccc1	7	0	-1	-1
CCOC(=O)C1CCN(c2nc(-c3ccncc3)nc3cnccc23)CC1	33*	0	4	-4
CCN(C1=C(N2CCCC2)C(=O)c2ccccc2C1=O)c1ccccc1	0	-1	-1	69*
Cc1ccc(S(=O)(=O)Nc2ccccc2C(=O)Nc2ccc(C(=O)O)cc2)cc1	-10	0	1	-4
COc1ccc(-c2nc(NCCO)c3ncn(-c4ccccc4)c3n2)cc1	61*	0	1	4
CCOC(=O)c1c(NC(=O)CCSc2nnc3ccccn23)sc2c1CCCC2	0	0	1	10
O=C(O)CCCCCNC(=O)/C=C/c1ccccc1[N+](=O)[O-]	-14	0	0	-1
CCOC(=O)c1c(NC(=O)c2nn(C)cc2[N+](=O)[O-])sc2c1CCCC2	-1	0	-1	17
SMILES	TEAD-YAP inh	FBW7 activator	GPR151 ag	MITF inh
CC1(C)C(=O)Nc2ccccc2N1C(=O)CCl	48*	0	0	-8
CCCOCCOC(=O)c1[nH]c2c(c1C)C(=O)CC(c1ccccc1)C2 (configuration not stated)	43*	0	1	-10
COc1ccc(OC)c(C2C(C#N)=C(N)OC3=C2C(=O)CC(c2ccccc2)C3)c1 (configuration not stated)	47*	0	0	6
COc1ccccc1/C=N\N=C(/N)c1ccccn1	56*	-1	-4	19
Cc1ccc(S(=O)(=O)NCCCCCC(=O)C[N+](=O)[O-])cc1	4	1	-1	26
O=C1CCCC2=C1C(c1ccc(F)c(Oc3ccccc3)c1)Nc1ccc(C(=O)c3ccccc3)cc1N2 (configuration not stated)	8	0	2	2
C=CCn1c(SCC(=O)Nc2ccc3c(c2)OCCO3)nnc1-c1cccs1	51*	0	0	10
N#Cc1cc2cc3c(cc2nc1SCC(=O)NCCc1ccccc1)OCCO3	34*	0	1	18
CC1(Cc2ccc3c(c2)OCO3)C(=O)Nc2ccc(-c3cccnc3)cc21 (configuration not stated)	42*	0	1	11
Cc1cc(C)nc(NC(c2ccco2)c2ccc3cccnc3c2O)n1 (configuration not stated)	-32	0	-1	11
O=C(/C=C/Nc1cccc(O)c1)c1ccc(Cl)cc1	97*	0	-1	5
Cc1cc([N+](=O)[O-])ccc1NC(=O)CC1Sc2ccccc2NC1=O (configuration not stated)	-1	0	1	0
CN(Cc1ccccc1)C1(O)C(=O)Nc2ccc(Cl)cc21 (configuration not stated)	2	0	2	7
CCOC(=O)c1c(NC(=O)C2C3C=CC(C3)C2C(=O)O)sc2c1CCC2 (configuration not stated)	19	0	-1	1
N#CC1=C(SCC(=O)Nc2ccc(Cl)c(Cl)c2)NC(=O)CC1c1ccccc1 (configuration not stated)	66*	0	-2	-9
COc1ccccc1CN1CCNC(=O)C1CC(=O)NCc1ccc(F)cc1 (configuration not stated)	17	0	0	12
CCOC(=O)N1CCc2c(sc3c2C(=O)NC(/C=C\c2ccccc2)N3)C1 (configuration not stated)	51*	0	1	-10
c1ccc(-n2cnc3c(NCc4nc5ccccc5[nH]4)nc(Nc4ccncc4)nc32)cc1	73*	0	-2	9
CCN1CCN(CCCOc2ccc(OCc3ccccc3)cc2)CC1	-13	0	0	34
CN(C(=O)Cn1cnc2c(nnn2-c2cccc(F)c2)c1=O)c1ccccc1	-2	0	-2	0
Cc1cncc2cccc(NC3CCN(C(=O)C(N)c4ccc(Cl)cc4)CC3)c12 (configuration not stated)	-9	0	0	14
c1ccc2c(c1)Cn1nc(-c3c[nH]c4ccccc34)nc1-2	77*	0	-10	3
C=CCNS(=O)(=O)c1cccc(C(C)=O)c1	-1	0	1	14
O=C1NC(=S)S/C1=C\c1ccc(-c2ccc([N+](=O)[O-])cc2)o1	5	0	0	11
O=S(=O)(Nc1ccc(-c2cn3ccccc3n2)cc1)c1cccc2ccccc12	-15	0	0	12
CCOC(=O)c1cc(C)sc1NC(=O)c1cc(-c2ccc(CC(C)C)cc2)nc2ccccc12	3	0	0	0
CCN(CC)c1ccc(C2NC(=O)c3ccccc3N2)cc1 (configuration not stated)	79*	0	2	-4
COc1cc(C=O)ccc1OCCN1CCOCC1	40*	0	0	1
